42 compounds from PMC4336329 (PLoS ONE, 2015) can be followed below.

Structures are written as SMILES. Out of some 310,000 compounds screened, about 14,000 (4.5%) showed an effect of 50% or more. The effect is printed as a negative number. Only a selection was taken, and strong results are over-represented in it overall.
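Further: peak tail current of the secondary pulse compared with the same well before compound.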

This assay deals with human ether-à-go-go-related gene (hERG) potassium channel (human, UniProt Q12809). The assay is described as follows: primary screen, population patch clamp on CHO cells stably expressing hERG; higher = less effect of the substance.
Chain of human ether-à-go-go-related gene (hERG) potassium channel (Q12809 whole entry, looked up): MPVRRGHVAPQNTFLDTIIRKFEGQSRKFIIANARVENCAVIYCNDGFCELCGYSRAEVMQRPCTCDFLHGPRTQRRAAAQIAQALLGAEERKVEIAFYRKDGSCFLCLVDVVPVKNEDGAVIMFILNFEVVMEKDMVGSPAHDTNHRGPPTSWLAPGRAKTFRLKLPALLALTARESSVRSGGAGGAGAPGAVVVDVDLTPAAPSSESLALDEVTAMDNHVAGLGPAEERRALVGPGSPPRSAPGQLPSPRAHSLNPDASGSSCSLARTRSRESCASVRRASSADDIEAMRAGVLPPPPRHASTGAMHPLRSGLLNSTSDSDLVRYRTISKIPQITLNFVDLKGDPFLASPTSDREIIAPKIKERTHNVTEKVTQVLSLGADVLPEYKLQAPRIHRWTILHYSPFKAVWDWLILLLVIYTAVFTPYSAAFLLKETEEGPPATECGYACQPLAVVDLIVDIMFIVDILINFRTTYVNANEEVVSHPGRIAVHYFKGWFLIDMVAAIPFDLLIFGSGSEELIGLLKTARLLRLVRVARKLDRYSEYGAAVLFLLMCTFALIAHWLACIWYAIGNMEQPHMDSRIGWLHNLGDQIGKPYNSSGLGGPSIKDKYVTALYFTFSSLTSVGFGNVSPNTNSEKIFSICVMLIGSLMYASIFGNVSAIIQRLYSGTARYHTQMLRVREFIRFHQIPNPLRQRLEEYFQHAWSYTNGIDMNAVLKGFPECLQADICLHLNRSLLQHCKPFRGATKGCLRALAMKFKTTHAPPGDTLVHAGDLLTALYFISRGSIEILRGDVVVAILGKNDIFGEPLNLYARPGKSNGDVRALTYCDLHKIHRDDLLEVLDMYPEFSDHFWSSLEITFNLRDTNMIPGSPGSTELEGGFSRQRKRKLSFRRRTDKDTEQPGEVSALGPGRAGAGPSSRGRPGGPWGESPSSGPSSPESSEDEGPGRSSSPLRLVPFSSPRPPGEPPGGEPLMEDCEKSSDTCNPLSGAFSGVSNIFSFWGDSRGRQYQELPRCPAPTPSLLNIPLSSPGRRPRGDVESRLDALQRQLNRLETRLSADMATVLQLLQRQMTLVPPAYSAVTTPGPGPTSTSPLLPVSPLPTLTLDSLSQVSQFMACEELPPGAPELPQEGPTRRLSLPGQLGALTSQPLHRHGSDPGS
With `CN(C)C(C)(C)C#CCCCCC#CC(C)(C)N(C)C`, the “hERG current change (%, negative = inhibition) at 10uM” value is listed as 16.5%.
`O=C(CN1CCN(c2ccc(Cl)cc2)CC1)Nc1ccc(F)cc1`: the “hERG current change (%, negative = inhibition) at 10uM” value is recorded as -60.9%.
The result for `c1cncc(CSc2ccc(-c3cccnc3)nn2)c1` reads 9.04%.
The result for `COc1ccc(CN2CCN(Cc3cccc4nonc34)CC2CCO)c(C)c1C` (stereo not drawn) reads -68.3%.
The result for `O=C(NCCOc1ccccc1)C1CCC(=O)N(CCc2ccccn2)C1` (stereo not drawn) reads -11.9%; that for `CCOC(=O)C1CCCN(CCSc2ccc(C)cc2)C1.Cl` (stereo not drawn), -28.3%.
For the compound `CC1(c2ccc(OC(F)F)cc2)NC(=O)N(CC(=O)Nc2ccc(S(N)(=O)=O)cc2)C1=O` (stereo not drawn), the “hERG current change (%, negative = inhibition) at 10uM” value is 1.64%.
For the compound `COCCCNC(=O)CSc1nc2ccccc2c(=O)n1CCCC(=O)NCC1CCCO1` (stereo not drawn), the “hERG current change (%, negative = inhibition) at 10uM” value was -0.988%.
The result for `CN(C)Cc1c(O)ccc2c(=O)c(-c3ccc(Cl)cc3)coc12` reads -9.92%; that for `Cc1nc(NC(=O)CSc2cc(C)c3ccccc3n2)c(Cl)cc1Cl`, 5.23%; that for `O=C(NC12CC3CC(CC(C3)C1)C2)c1ccccc1`, 6.99%.
In the case of `Cc1noc(C)c1COc1ccccc1C(=O)NCCc1ccc(Cl)cc1` it was -20.8%; in that of `O=C(Cc1ccc(Cl)cc1)Nc1ccc(SC(F)F)cc1`, -1.83%.
The result for `Cc1cc(N2CCN(C(=O)c3cccs3)CC2)c(F)cc1[N+](=O)[O-]` reads -67%; that for `O=C(Nc1ccc2c(c1)OCO2)c1ccc(Cl)s1`, -2.22%; that for `CCOC(=O)Cc1csc(NC(=O)CC)n1`, 3.71%.
As to `CCCCCCNC(=O)C(C(=O)OCC)C1CCCCC1` (stereo not drawn), the “hERG current change (%, negative = inhibition) at 10uM” value came to -4.59%.
For the compound `Cl.OC(CCCCN1CCCCC1)c1ccccc1` (stereo not drawn), the “hERG current change (%, negative = inhibition) at 10uM” value is reported as -18.1%.
Take `Cc1nc2ccccc2c2c1CC(C)S2` (stereo not drawn): the “hERG current change (%, negative = inhibition) at 10uM” value is on record as -16.8%.
In the case of `COC(=O)c1cccc(Nc2cc(C)nc(-c3ccccc3O)n2)c1` it was 10.2%; in that of `CC(C)CCN1CCN(Cc2cc(F)ccc2-n2cccn2)CC1CCO` (stereo not drawn), -25.8%; in that of `Cn1cnnc1Sc1ccc(C(=O)OCC(=O)NCC(F)(F)F)cc1[N+](=O)[O-]`, 0.021%.
In the case of `CC(=Nc1ccc2c(c1)nc(CO)n2C)C1=C(O)CC(C)(C)CC1=O` it was 2.09%.
Consider `COc1cc(NC2c3ccccc3C(=O)N2Cc2ccccc2Cl)cc(OC)c1OC` (stereo not drawn), for which the “hERG current change (%, negative = inhibition) at 10uM” value is reported as -0.846%.
The result for `Cc1nc(NCc2ccc(S(N)(=O)=O)cc2)c2c(C)c(C)sc2n1` reads 2.83%; that for `CCOC(=O)c1ccc(CS(=O)c2ccc(Cl)cc2)o1` (stereo not drawn), -3.47%; that for `CCC(C)(C)C1CCC(=NNC(=S)Nc2ccccc2)CC1` (stereo not drawn), 11.4%.
In the case of `Cc1ccc(NC(=O)CN(C)Cc2ccc(Cl)cc2)cc1` it was -8.48%; in that of `COc1ccc(O)c2c(=O)c3c(OC)cc4c(c3oc12)C1C=COC1O4` (stereo not drawn), 4.03%; in that of `COc1ccc(C2N=C(N)N=C(N)N2c2ccccc2OC)cc1OC.Cl` (stereo not drawn), -11.7%.
In the case of `COc1ccc2c(c1)c(=O)c(C(=O)c1ccc(C)cc1)cn2CC(=O)Nc1ccc(F)cc1` it was -10.1%; in that of `Cl.Clc1ccc(SCCOCCN2CCc3ccccc3C2)cc1`, -53.7%; in that of `COc1ccc(C(=O)N2CCN(Cc3ccccc3[N+](=O)[O-])CC2)cc1.O=C(O)C(=O)O`, -58.9%.
On to `CCOc1ccccc1NC(=S)NCCc1ccccc1`, for which the “hERG current change (%, negative = inhibition) at 10uM” value is reported as 4.14%.
The result for `COc1cc(COCC(O)CN2CCN(CCN3C(=O)c4cccc5cccc(c45)C3=O)CC2)cc(OC)c1OC.Cl` (stereo not drawn) reads -62%; that for `COCCN(C(=O)Cc1cccs1)C(C(=O)NC1CCCC1)c1cc(OC)c(OC)c(OC)c1` (stereo not drawn), 8.79%; that for `O=S1(=O)c2cccc3cccc(c23)N1Cc1nnc(-c2ccccc2Br)o1`, -9.83%.
In the case of `Br.Cc1ccc(Cn2c(=N)n(CC(=O)c3ccccc3)c3ccccc32)cc1` it was -72.2%; in that of `O=C(c1cccs1)N1CCN(c2ncc(C(F)(F)F)cc2Cl)CC1`, -65%.
The result for `Cc1ccc2cc(C=C(C#N)C#N)c(N3CCCCC3)nc2c1` reads 15.3%; that for `Cc1nn(C)c(C)c1C(C)NC(=O)c1ccc(OC2CCN(Cc3ccccn3)CC2)cc1` (stereo not drawn), 18%.
For `CN1CCN(c2nc3ccccn3c(=O)c2/C=C(\C#N)S(=O)(=O)c2ccc(Cl)cc2)CC1`, the “hERG current change (%, negative = inhibition) at 10uM” value was -51.9%.
